DTT redox prof – compounds producing H2O2 with reducing agent – biochemical, NIH compound library profiling, artefact control for MLSCN library redox annotation, primary screen | activation, % at 10 µM | 200,000 tested, 0.03% active | DTT-dependent redox cycling H2O2, phenol red/HRP absorbance; 100% = 100 µM peroxide control, 0% = buffer;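 active = activation of at least 50% relative to the plate's high and low controls in the primary single-dose screen; inactive = activation below 50%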;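 also: compound incubated with DTT at 0.8 mM final as the reducing agent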
Insulin prom up – insulin promoter activators in MIN6 cells, imaging, high-content screening, mouse beta cells | MIN6 insulin promoter-GFP reporter; active compounds read high | z-score at 5 µM | 190,000 tested, 0.3% active | AID 1625, 2009;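 active = z-score above 3 at 5 µM with at least 500 cells counted in the well; inconclusive = wells under 500 cells, flagged as cytotoxic or low count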
Arbovirus inh – antivirals against arbovirus infection, primary screen, cell-based, full library, 10K replicate subset; arbovirus infection cell-based antiviral screen; inhibition, % at 10 µM; 200,000 tested, 0.37% active; AID 1251, 2008; in the data active = inhibition above about 30%
Autophagy HCS – autophagy modulators in MEF cells, primary screen, imaging, high-content, MEF GFP-LC3; MEF GFP-LC3 puncta imaging; test concentration mostly 10 µM; calls only at 10 µM (by protocol); 190,000 tested, 0.98% active; AID 463193, 2010;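 active = percentage of spot-positive cells more than 3 SD above its plate mean, without a fluorescence outlier flag or 80% toxicity; inconclusive = no clear call, values can overlap the other calls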;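 also: spot-positive cell cutoff set from DMSO-treated cells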
NCF1 inh – p47phox/p22phox peptide binding inhibitors, primary screen, biochemical, uHTS, NADPH oxidase regulatory subunit; Neutrophil cytosol factor 1 (Homo sapiens), P14598; fluorescence polarization, 2 h; inhibition, % at 24.7 µM; 220,000 tested, 0.53% active; AID 1274, 2008;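 active = inhibition above about 30%, limit read from the data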;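 also: 0% = p47phox with labelled peptide and 100% = labelled peptide alone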
Target sequence (P14598 whole entry, looked up): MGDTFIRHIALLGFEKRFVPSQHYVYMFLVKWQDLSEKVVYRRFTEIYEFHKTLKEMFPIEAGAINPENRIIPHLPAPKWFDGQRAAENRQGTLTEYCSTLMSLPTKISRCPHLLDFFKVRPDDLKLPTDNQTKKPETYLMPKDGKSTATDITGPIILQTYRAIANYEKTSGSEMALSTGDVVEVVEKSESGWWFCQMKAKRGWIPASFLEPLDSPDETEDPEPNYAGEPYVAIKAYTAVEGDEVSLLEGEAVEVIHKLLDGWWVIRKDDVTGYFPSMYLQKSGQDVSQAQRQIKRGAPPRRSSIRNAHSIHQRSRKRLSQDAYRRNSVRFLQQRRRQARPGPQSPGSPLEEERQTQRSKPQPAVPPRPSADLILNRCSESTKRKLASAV
Efa HMGR inh – inhibitors of E. faecalis class II HMGR, primary screen, biochemical, Enterococcus faecalis | 190,000 tested, 0.41% active | AID 1066, 2008 | purified E. faecalis HMGR, NADPH absorbance 340 nm kinetic | HMG-CoA reductase (Enterococcus faecalis, mvaE) | inhibition, % at 10 µM;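 active = inhibition above a set limit, the median over all tested compounds plus 3 SD, cut at about 9.5% in these data; inconclusive = no clear call, values can overlap the other calls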;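 also: enzyme runs in reverse so mevalonate oxidation gives rising NADPH absorbance; 0% = complete reaction with DMSO and 100% = background rate lacking mevalonate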
The depositor's hits bear a star; ! = not confirmed by another sample. An excerpt weighted towards active compounds, which were near 2.2% of everything screened.

For COc1cccc(C(=O)N2CCN(c3ncccn3)CC2)c1 the results were DTT redox prof -0.3, Insulin prom up -0.16, Arbovirus inh 1.8, Autophagy HCS inactive, NCF1 inh -17.0 and Efa HMGR inh -0.2.
Screening CCOc1ccccc1C(=O)N1CCN(c2cccc(Cl)c2)CC1 returned DTT redox prof 1.5, Insulin prom up -0.88, Arbovirus inh -18.4, Autophagy HCS active, NCF1 inh -2.0 and Efa HMGR inh 0.9.
For Cc1cccn2c(=O)c(C=O)c(Sc3ncccn3)nc12 the results were DTT redox prof 0.1, Insulin prom up 0, Arbovirus inh 5.3, Autophagy HCS inactive, NCF1 inh -2.7 and Efa HMGR inh -7.2.
COC(=O)c1cnn2c(C(F)(F)F)cc(-c3ccc(F)cc3)nc12 was read as DTT redox prof -0.6, Insulin prom up 4.23*, Arbovirus inh 5.6, Autophagy HCS inactive, NCF1 inh -11.1 and Efa HMGR inh -2.7.
For CCc1ccc2nc3sc(C(=O)N4CCc5ccccc54)c(N)c3cc2c1 the results were DTT redox prof 0.4, Insulin prom up 4.93*, Arbovirus inh -4.0, Autophagy HCS active, NCF1 inh 16.9 and Efa HMGR inh -7.9.
CC(C)Cn1c(N)c(C(=O)CSc2ncnc3sc4c(c23)CCCC4)c(=O)n(C)c1=O was read as DTT redox prof 0.1, Arbovirus inh 2.7, Autophagy HCS inactive, NCF1 inh -35.4 and Efa HMGR inh -6.6.
`Cc1ccc(NC(=O)C2CCN(C(=O)NC3CCCCC3)CC2)cc1` gave DTT redox prof 0.1, Insulin prom up -0.05, Arbovirus inh -0.7, Autophagy HCS inactive, NCF1 inh -11.2 and Efa HMGR inh 1.1.
For Cc1ccc(NC(=S)N(CCCN2CCOCC2)Cc2ccco2)cc1C the results were DTT redox prof -0.5, Insulin prom up -0.75, Arbovirus inh 5.3, Autophagy HCS inactive, NCF1 inh -1.8 and Efa HMGR inh 0.4.
Screening CN(c1ccccc1)c1ccc(/C=C(\CCC(=O)O)c2nc3ccccc3s2)cc1[N+](=O)[O-] returned DTT redox prof 0.2, Insulin prom up -0.14, Arbovirus inh 37.1*, Autophagy HCS inactive, NCF1 inh -2.6 and Efa HMGR inh 3.5.
`COC(=O)c1ccccc1NC(=O)c1cccs1` gave DTT redox prof 0.5, Insulin prom up 0.72, Arbovirus inh 2.8, Autophagy HCS inactive, NCF1 inh -10.6 and Efa HMGR inh -5.0.
For N=c1n(Cc2ccccc2)c2ccccc2n1CC(O)COc1ccc(Cl)cc1Cl (centres undefined) the results were DTT redox prof -0.8, Insulin prom up inconclusive, Arbovirus inh -30.9, Autophagy HCS inactive, NCF1 inh 48.2* and Efa HMGR inh -3.8.
`CC1CCC(C(C)C)C(OC(=O)Cn2c(-c3ccccc3)[n+](C)c3ccccc32)C1` (centres undefined) gave DTT redox prof -0.7, Insulin prom up inconclusive, Arbovirus inh -28.0, Autophagy HCS active!, NCF1 inh -4.6 and Efa HMGR inh -7.8.
For CC(c1ccc(F)cc1)n1c(Cn2ncc3ccccc3c2=O)n[nH]c1=S (centres undefined) the results were DTT redox prof 0.2, Insulin prom up -0.55, Arbovirus inh 23.0, Autophagy HCS inactive, NCF1 inh -7.7 and Efa HMGR inh 6.0.
COc1cc2c3nnc(-c4ccc(F)cc4)c-3cn(Cc3ccccc3)c2cc1OC was read as DTT redox prof -0.8, Arbovirus inh -37.6, Autophagy HCS active, NCF1 inh -14.0 and Efa HMGR inh -9.5.
COC(=O)c1ccc(COc2ccc3c(C)c(C)c(=O)oc3c2C)o1 was read as DTT redox prof -3.2, Insulin prom up 1, Arbovirus inh 5.3, Autophagy HCS inactive, NCF1 inh 72.2* and Efa HMGR inh 4.3.
COCCCN(CCC#N)C(=O)c1c(-c2c(Cl)cccc2Cl)noc1C was read as Insulin prom up 0.67 and NCF1 inh -6.5.
For Nc1nc(CN2CCN(C(=O)c3ccco3)CC2)nc(Nc2cccc(Cl)c2)n1 the results were DTT redox prof 0.1, Insulin prom up -0.92, Arbovirus inh -1.5, Autophagy HCS inactive, NCF1 inh 0.1 and Efa HMGR inh -1.9.
For CCCC(=O)N1CCN(c2ccc(NC(=S)NC(=O)c3cccc(C)c3)cc2)CC1 the results were DTT redox prof -0.2, Insulin prom up -1.3, Arbovirus inh 11.6, Autophagy HCS inactive, NCF1 inh -2.6 and Efa HMGR inh 4.5.
For CCOc1ccc(C2C([N+](=O)[O-])=C(C)N(C)C(=O)N2C)cc1OC (centres undefined) the results were DTT redox prof -0.3, Insulin prom up -1.07, Arbovirus inh -1.0, Autophagy HCS inactive, NCF1 inh -0.8 and Efa HMGR inh -6.4.
`CCn1c(=O)c2cc(S(=O)(=O)NC3CCCCC3)ccc2n(CC)c1=O` gave DTT redox prof 1.9, Insulin prom up 0.08, Arbovirus inh 3.6, Autophagy HCS inactive, NCF1 inh 5.2 and Efa HMGR inh -8.5.
For O=C(COC(=O)c1ccccc1S(=O)(=O)N1CCCCC1)NCC(F)(F)F the results were DTT redox prof 1.5, Insulin prom up 0.24, Arbovirus inh -2.5, Autophagy HCS inactive, NCF1 inh -28.1 and Efa HMGR inh 2.2.
`Cc1c(NC(=O)OCCNC(=O)COc2c(Cl)cccc2Cl)sc(=S)n1C` gave DTT redox prof 1.8, Insulin prom up 0.68, Arbovirus inh -4.9, Autophagy HCS inactive, NCF1 inh -10.0 and Efa HMGR inh 4.1.
CCOC(=O)c1ccc(N2C(=O)C3C(/C=C/c4ccccc4)OC4(C(=O)c5ccccc5C4=O)C3C2=O)cc1 (centres undefined) was read as DTT redox prof 0.1, Insulin prom up -0.54, Arbovirus inh 73.2*, Autophagy HCS inactive, NCF1 inh -0.5 and Efa HMGR inh -2.6.
Screening O=C(O)C1Nc2c(O)cc(Cl)c([N+](=O)[O-])c2C2C=CCC12 (centres undefined) returned DTT redox prof 0.3, Insulin prom up -1.42, Arbovirus inh 23.1, Autophagy HCS inactive, NCF1 inh 22.0 and Efa HMGR inh 13.4*.
Screening Cc1ccc(S(=O)(=O)NCc2ccc(C(=O)N3CCN(Cc4ccccc4)CC3)cc2)cc1 returned DTT redox prof 0.0, Insulin prom up -0.12, Arbovirus inh -12.6, Autophagy HCS inactive, NCF1 inh -12.8 and Efa HMGR inh -2.9.
Screening Nc1sc2c([n+]1CCCS(=O)(=O)[O-])CCCC2 returned DTT redox prof -0.2, Insulin prom up -0.68, Arbovirus inh 9.9, Autophagy HCS inactive, NCF1 inh -4.3 and Efa HMGR inh -12.6.
For Cc1ccc(C)c(NC(=O)CN(C)C(=O)c2cc3ccccc3o2)c1 the results were DTT redox prof 0.2, Insulin prom up 2.16, Arbovirus inh 9.3, Autophagy HCS inactive, NCF1 inh -12.4 and Efa HMGR inh -4.1.
For COc1cc2c3nnc(-c4ccc(F)cc4)c-3cn(Cc3ccc(F)cc3)c2cc1OC the results were DTT redox prof -0.7, Arbovirus inh -39.8, Autophagy HCS active, NCF1 inh -68.2 and Efa HMGR inh -10.6.
`Cc1oc(=O)c(NC(=O)c2cccc(Cl)c2)cc1C(=O)c1ccccc1` gave DTT redox prof 9.7, Arbovirus inh -3.2, Autophagy HCS inactive, NCF1 inh -10.5 and Efa HMGR inh -2.2.
CCOc1ccc(C(Nc2cccnc2)c2cc(Cl)c3cccnc3c2O)cc1 (centres undefined) was read as DTT redox prof -1.2, Insulin prom up 0.41, Arbovirus inh -37.0, Autophagy HCS inactive, NCF1 inh 39.7* and Efa HMGR inh 0.4.
